# Data as given in PubChem BioAssay.
# Activity calls are given as the source filed them.
# Experiments:
# [1] = system: PRMT1 (protein arginine N-methyltransferase 1); experiment: PRMT1 binders on small-molecule microarrays, primary screen, biochemical, small-molecule microarray, 635 nm fluorescence (AID 1088); conditions: small-molecule microarray binding, higher = more signal;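 further: binding of Prmt1 protein to compounds spotted on small-molecule microarray slides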
# [2] = yeast growth modulation, basal conditions, primary screen, YJM789 clinical isolate, OD600, 24 h (AID 1089);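 further: growth of clinical yeast isolate S. cerevisiae YJM 789 seeded 1000 cells per well; test concentration not given here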; conditions: S. cerevisiae YJM789 growth, higher = more signal, called active from +8 up or from −8 down
# [3] = fission yeast growth modulation, primary screen, strain 972, OD600, 24 h, no modulator (AID 1090);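 further: basal condition with compound alone and no growth modifier present; test concentration not given here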; conditions: S. pombe 972 growth, higher = more signal, called active from +8 up or from −8 down
# [4] = S. cerevisiae growth modulation with rapamycin, primary screen, strain BY4716, OD600, 96 h (AID 1091); conditions: higher = more signal, called active from +8 up or from −8 down; further: test concentration not given here
# [5] = biological target: Torsin-1A-interacting protein 2 (Homo sapiens) (UniProt Q8NFQ8); experiment: LULL1 binders on small-molecule microarray, primary screen, cell lysate, human LULL1 lysate, 635/667 nm fluorescence (AID 1092); conditions: hLULL1 lysate binding, 635 nm fluorescence, higher = more signal;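 further: probe is lysate of COS7 cells overexpressing human LULL1; score merges per-feature 667 nm fluorescence with signal-to-noise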
# [6] = E. coli growth modulation, two-sided OD650, primary screen, E. coli filamentation project, strain DRC41, 24 h (AID 1093); conditions: OD650, 24 h, higher = more signal, called active from +8 up or from −8 down;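 further: MC1000 strain lacking acrAB efflux and sulA so SOS filamentation is blocked; test concentration not given here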
# [7] = small-molecule microarray binders of probe aLefty2, primary screen, biochemical, biotinylated probe, 635/667 nm fluorescence (AID 1094); conditions: higher = more signal;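 further: score merges spot fluorescence near 667 nm with spot signal-to-noise ratio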
# [8] = system: Noggin (protein binding on small-molecule microarray); experiment: Noggin binders on small-molecule microarray, primary screen, biochemical, 635/667 nm fluorescence (AID 1095); conditions: 635 nm fluorescence, higher = more signal;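 further: score merges 667 nm feature fluorescence with signal to noise over triplicate slides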
# [9] = biological target: Neurogenic locus notch homolog protein 3 (Homo sapiens) (UniProt Q9UM47); experiment: NOTCH3 binders on small-molecule microarray, primary screen, biochemical, 635/667 nm fluorescence (AID 1096); conditions: NOTCH3 binding, 635 nm fluorescence, higher = more signal
# [10] = small-molecule microarray binders of probe aEGFR, primary screen, biochemical, biotinylated probe, 635/667 nm fluorescence (AID 1097); conditions: higher = more signal;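 further: probe is a biotinylated anti-EGFR antibody binding compounds printed on slides; score combines fluorescence near 667 nm and signal to noise of each spot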
# Sequence of Neurogenic locus notch homolog protein 3 (Homo sapiens) (Q9UM47 whole entry, looked up): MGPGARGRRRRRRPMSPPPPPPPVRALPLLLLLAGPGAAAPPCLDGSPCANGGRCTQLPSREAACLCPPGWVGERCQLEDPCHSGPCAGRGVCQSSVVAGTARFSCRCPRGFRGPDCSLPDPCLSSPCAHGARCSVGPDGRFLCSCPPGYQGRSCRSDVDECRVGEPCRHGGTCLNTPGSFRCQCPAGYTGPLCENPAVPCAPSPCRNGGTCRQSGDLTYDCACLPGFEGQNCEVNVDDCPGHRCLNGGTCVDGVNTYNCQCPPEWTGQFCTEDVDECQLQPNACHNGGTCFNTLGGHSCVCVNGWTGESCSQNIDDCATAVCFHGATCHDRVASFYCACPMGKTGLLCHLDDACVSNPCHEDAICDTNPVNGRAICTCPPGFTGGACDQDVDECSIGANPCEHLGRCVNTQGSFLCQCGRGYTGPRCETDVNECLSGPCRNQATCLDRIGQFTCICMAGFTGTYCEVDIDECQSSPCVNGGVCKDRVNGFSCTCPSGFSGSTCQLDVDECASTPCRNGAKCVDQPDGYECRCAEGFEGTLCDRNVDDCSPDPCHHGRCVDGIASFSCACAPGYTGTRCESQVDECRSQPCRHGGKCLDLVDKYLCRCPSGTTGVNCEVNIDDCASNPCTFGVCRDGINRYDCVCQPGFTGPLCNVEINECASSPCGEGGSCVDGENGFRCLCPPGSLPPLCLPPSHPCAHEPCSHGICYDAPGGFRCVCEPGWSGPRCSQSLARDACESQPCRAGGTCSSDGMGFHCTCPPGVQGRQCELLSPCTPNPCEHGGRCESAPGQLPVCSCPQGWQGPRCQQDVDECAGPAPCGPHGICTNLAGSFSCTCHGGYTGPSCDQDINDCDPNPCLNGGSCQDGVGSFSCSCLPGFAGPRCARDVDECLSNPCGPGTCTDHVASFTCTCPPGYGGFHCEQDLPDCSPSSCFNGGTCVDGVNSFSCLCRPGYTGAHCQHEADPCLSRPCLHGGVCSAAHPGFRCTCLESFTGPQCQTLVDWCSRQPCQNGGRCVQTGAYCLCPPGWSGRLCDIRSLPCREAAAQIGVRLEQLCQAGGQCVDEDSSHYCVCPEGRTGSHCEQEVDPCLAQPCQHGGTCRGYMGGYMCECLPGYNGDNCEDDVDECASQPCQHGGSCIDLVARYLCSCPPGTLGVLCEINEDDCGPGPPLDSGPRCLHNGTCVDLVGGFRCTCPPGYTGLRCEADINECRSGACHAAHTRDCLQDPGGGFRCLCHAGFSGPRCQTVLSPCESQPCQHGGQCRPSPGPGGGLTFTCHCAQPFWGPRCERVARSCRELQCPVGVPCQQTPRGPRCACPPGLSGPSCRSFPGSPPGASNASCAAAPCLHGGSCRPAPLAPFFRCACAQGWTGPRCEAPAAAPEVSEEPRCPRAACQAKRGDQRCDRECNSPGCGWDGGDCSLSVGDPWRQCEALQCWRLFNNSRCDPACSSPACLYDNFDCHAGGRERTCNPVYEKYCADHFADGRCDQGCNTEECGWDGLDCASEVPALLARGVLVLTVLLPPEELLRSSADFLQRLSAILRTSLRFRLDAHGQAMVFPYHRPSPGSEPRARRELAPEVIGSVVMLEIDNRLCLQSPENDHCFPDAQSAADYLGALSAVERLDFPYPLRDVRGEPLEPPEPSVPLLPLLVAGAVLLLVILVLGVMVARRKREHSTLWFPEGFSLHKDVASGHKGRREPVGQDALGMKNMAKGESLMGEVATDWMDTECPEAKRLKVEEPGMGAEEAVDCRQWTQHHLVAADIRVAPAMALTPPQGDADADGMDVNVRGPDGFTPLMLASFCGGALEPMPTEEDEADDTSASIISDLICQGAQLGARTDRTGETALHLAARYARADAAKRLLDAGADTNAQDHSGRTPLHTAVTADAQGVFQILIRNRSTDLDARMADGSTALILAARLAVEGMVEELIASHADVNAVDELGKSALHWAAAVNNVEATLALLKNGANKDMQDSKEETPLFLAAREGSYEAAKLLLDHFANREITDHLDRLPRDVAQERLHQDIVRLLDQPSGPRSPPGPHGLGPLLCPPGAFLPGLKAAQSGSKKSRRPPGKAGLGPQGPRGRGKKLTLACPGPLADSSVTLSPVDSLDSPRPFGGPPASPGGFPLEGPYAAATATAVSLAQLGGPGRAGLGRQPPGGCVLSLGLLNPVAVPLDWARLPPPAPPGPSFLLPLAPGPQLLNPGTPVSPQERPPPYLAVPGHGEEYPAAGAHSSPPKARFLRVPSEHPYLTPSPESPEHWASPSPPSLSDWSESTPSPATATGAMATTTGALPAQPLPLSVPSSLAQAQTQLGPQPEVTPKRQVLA
# Sequence of Torsin-1A-interacting protein 2 (Homo sapiens) (Q8NFQ8 whole entry, looked up): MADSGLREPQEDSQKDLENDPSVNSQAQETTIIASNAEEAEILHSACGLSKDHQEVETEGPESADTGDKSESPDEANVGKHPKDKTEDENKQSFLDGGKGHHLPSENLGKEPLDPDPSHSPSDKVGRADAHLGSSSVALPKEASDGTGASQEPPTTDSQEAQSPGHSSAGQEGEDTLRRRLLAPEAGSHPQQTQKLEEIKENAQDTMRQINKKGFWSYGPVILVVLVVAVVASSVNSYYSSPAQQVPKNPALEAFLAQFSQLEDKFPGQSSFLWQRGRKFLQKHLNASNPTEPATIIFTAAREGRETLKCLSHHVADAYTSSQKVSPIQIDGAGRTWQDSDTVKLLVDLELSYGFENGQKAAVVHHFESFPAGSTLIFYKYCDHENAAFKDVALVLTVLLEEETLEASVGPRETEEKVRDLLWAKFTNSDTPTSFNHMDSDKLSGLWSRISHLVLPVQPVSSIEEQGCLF
SMILES,composite z-score [1],z-score [2],z-score [3],z-score [4],composite z-score [5],z-score [6],composite z-score [7],composite z-score [8],composite z-score [9],composite z-score [10]
COCCOC(=O)N1C(=O)[C@@]2(c3cc(C#CCC(C(=O)OC)C(=O)OC)ccc31)[C@H](c1ccccc1OCCO)N1[C@H](c3ccccc3)[C@H](c3ccccc3)OC(=O)[C@H]1[C@@H]2C(=O)NC[C@H](O)c1ccccc1,1.54,1.78 (inactive),2.17 (inactive),5.84 (inactive),2.32,-0.036 (inactive),0.032,1.62,1.05,0.379
CN1C(=O)C2C=CC(C(O)c3ccco3)N(Nc3ccccc3)C2C1=O (stereo not given),0.941,0.312 (inactive),0.899 (inactive),1.74 (inactive),2.52,-1.37 (inactive),0.0569,0.139,0.275,-0.0976
Cc1ccc(S[C@]2(C(=O)NCCCN(C)C)CC(=O)N(Cc3cc(C(F)(F)F)cc(C(F)(F)F)c3)[C@@H]2c2ccc(CO)cc2)cc1,0.383,-1.15 (inactive),-0.79 (inactive),-0.497 (inactive),0.923,-0.356 (inactive),-0.0478,-0.768,-1.5,-0.113
CC(C)CNC(=O)[C@@]1(Cc2ccccc2I)c2ccccc2C(=O)N(C2CCCCC2)[C@H]1c1ccc(CO)cc1,1.57,-1.32 (inactive),-0.597 (inactive),0.153 (inactive),1.28,-0.518 (inactive),0.164,-0.235,0.497,0.0066
C=CCNC(=O)[C@H]1[C@@H]2C(=O)O[C@@H](c3ccccc3)[C@@H](c3ccccc3)N2[C@@H](c2ccccc2OCCO)[C@]12C(=O)Nc1ccc(C#CCCO)cc12,-0.294,1.69 (inactive),-0.648 (inactive),4.32 (inactive),2.24,-0.462 (inactive),-0.0617,-0.76,-0.104,-0.0353
Cc1ccc(S[C@]2(C(=O)NCCCN(C)C)CC(=O)N(Cc3ccccc3C(F)(F)F)[C@@H]2c2ccc(CO)cc2)cc1,0.486,-0.339 (inactive),-0.543 (inactive),-0.914 (inactive),1.91,0.783 (inactive),0.0446,-0.858,-1.3,-0.227
COC(=O)[C@]1(CCC(=O)OC(C)(C)C)N=C(c2ccc(OCCCO)cc2)O[C@@H]1c1ccccc1CN=[N+]=[N-],1.52,0.339 (inactive),0.419 (inactive),15.2 (active),2.07,-0.511 (inactive),0.271,-0.146,0.51,0.124
